Assay [1] has as its target Myc proto-oncogene protein (Homo sapiens) (UniProt P01106). Kind of assay: ATG_Myc_CIS: Attagene CIS-FACTORIAL HepG2 Assay for human Myelocytomatosis (Myc) Proto-Oncogene Transcription Factor (AID 2282990). The conditions noted are these: HepG2, Attagene cis-reporter transcription factor activity; actives raise or lower the signal. Summed up:
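Transiently transfected HepG2 cells bearing cis-promoter reporter units for endogenous transcription factors; 24 h exposure. Reporter mRNA measured by RT-PCR, 6-FAM primer extension, HpaI cut and capillary electrophoresis; bidirectional fit relative to DMSO.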

Assay [2] in a line: ATG_NF_kB_CIS: Attagene CIS-FACTORIAL HepG2 Assay for human Nuclear Factor Kappa B (NF-kB) (AID 2282991). The conditions noted are these: HepG2 Attagene cis-factorial NF-kB reporter mRNA; actives raise or lower the signal. Summed up: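 Readout is reporter transcript level, gain or loss versus DMSO, measured 24 h post-dose via RT-PCR, fluorescent labelling and capillary electrophoresis. Human HepG2 liver cells carried transiently transfected CIS reporter constructs reflecting endogenous factors.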

Assay [3] can be described thus: ATG_NRF2_ARE_CIS: Attagene CIS-FACTORIAL HepG2 Assay for human Nuclear Factor Erythroid 2 Related Factor 2 (NFR2) response to Antioxidant Response Elements (ARE) (AID 2282992). The conditions noted are these: HepG2 Attagene ARE/NRF2 reporter, transcription factor activity; actives raise or lower the signal. Summed up: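 Endogenous transcription factor activity read out as reporter transcript levels (RT-PCR plus capillary electrophoresis, fluorescence) in transiently transfected HepG2 cells. Measured at 24 h after dosing; gain or loss of signal fitted versus DMSO.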

A short description of assay [4]: ATG_Oct_MLP_CIS: Attagene CIS-FACTORIAL HepG2 Assay for human Octamer-Binding Transcription Factor (Oct) (AID 2282993). As to conditions: HepG2 Attagene cis-factorial Oct reporter, mRNA; actives raise or lower the signal. Put shortly:
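Transient MRTU transfection of HepG2 → 24 h compound treatment → RNA isolation, reverse transcription, PCR → 6-FAM primer extension, HpaI digest → capillary electrophoresis. Activity fitted both directions against DMSO.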

Assay [5] is described as follows: BSK_3C_TissueFactor: BioMAP Diversity Plus: 3C Assay for Tissue Factor Biomarker Activity (AID 2282997). The conditions noted are these: BioMAP 3C HUVEC, tissue factor biomarker readout; actives raise or lower the signal. Summed up:
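In this endothelial system, HUVEC are treated for 24 h and Tissue Factor is assessed by ELISA, normalised to DMSO.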

Assay [6] can be described thus: BSK_3C_uPAR: BioMAP Diversity Plus: 3C Assay for Urokinase-type plasminogen activator receptor (uPAR) Biomarker Activity (AID 2282998). As to conditions: BioMAP 3C HUVEC, uPAR biomarker ELISA; actives raise or lower the signal. Put shortly: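 ELISA readout of uPAR on human vascular endothelium (umbilical vein primary cells), taken 24 h after chemical dosing. Increases and decreases are both fitted relative to DMSO vehicle.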
In general terms: ELISA stands for enzyme-linked immunosorbent assay.

Assay [7] can be described thus: BSK_3C_VCAM1: BioMAP Diversity Plus: 3C Assay for Vascular cell adhesion molecule 1 (VCAM1) Biomarker Activity (AID 2282999). As to conditions: BioMAP 3C HUVEC, VCAM1 ELISA, cytokine-stimulated; actives raise or lower the signal. Summed up: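 HUVEC primary cells, 24 h compound exposure; VCAM-1 by ELISA; gain/loss of signal fitted bidirectionally vs DMSO baseline.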

Assay [8] can be described thus: BSK_4H_Eotaxin3: BioMAP Diversity Plus: 4H Assay for Eotaxin 3 Biomarker Activity (AID 2283000).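 Further: CCL26 protein level quantified by ELISA in parallel with SRB cytotoxicity check.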 The conditions noted are these: primary human endothelial cells (HUVEC); actives raise or lower the signal. Put shortly: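 ELISA quantitation of CCL26 (Eotaxin-3) protein from chemically dosed human vascular endothelial cells at 24 h; increases and decreases both scored relative to DMSO-treated baseline.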

Assay [9] deals with human Peroxisome Proliferator-activated Receptor alpha (PPARa), PPARA (gene 5465) (UniProt Q07869). Kind of assay: ATG_PPARa_TRANS: Attagene TRANS-FACTORIAL HepG2 Assay for human Peroxisome Proliferator-activated Receptor alpha (PPARa) (AID 2283001; active means hit-call score of the fitted dose curve at least 0.9, where 1 is the maximum;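 on AC50: potency for gain of reporter signal over DMSO so agonist or activator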). Summed up: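 HepG2, transient MRTU transfection, 24 h treatment. RT-PCR → FAM labelling → capillary electrophoresis. Fit vs DMSO, positive direction.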
human Peroxisome Proliferator-activated Receptor alpha (PPARa), PPARA (gene 5465), sequence (Q07869 whole entry, looked up): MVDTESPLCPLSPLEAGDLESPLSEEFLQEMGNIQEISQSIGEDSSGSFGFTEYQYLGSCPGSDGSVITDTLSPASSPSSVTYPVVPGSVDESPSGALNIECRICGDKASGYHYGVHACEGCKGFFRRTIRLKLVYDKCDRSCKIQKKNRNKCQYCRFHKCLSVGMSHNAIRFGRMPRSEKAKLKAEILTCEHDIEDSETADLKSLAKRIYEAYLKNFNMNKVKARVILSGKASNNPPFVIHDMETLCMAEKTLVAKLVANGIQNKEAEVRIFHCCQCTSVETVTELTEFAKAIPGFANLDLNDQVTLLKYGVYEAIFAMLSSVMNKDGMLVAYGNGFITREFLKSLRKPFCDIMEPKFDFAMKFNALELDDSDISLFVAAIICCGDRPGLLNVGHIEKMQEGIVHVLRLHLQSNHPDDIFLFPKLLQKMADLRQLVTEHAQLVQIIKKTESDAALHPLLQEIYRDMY

Assay [10] concerns the target human Peroxisome Proliferator-activated Receptor delta (PPARd), PPARD (gene 5467) (UniProt Q03181). Nature of the assay: ATG_PPARd_TRANS: Attagene TRANS-FACTORIAL HepG2 Assay for human Peroxisome Proliferator-activated Receptor delta (PPARd) (AID 2283002; active means hit-call score of the fitted dose curve at least 0.9, where 1 is the maximum). Put shortly: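 HepG2 cells transiently transfected with GAL4-UAS multiplexed reporter units driven by exogenous chimeric NR-GAL4 proteins; 24 h compound exposure. Reporter mRNA measured by RT-PCR, 6-FAM primer extension, HpaI digestion and capillary electrophoresis; gain of signal fitted relative to DMSO.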

Read-out in assay [11]: Intercellular Adhesion Molecule 1 (ICAM1), ICAM1 (gene 3383)
Nature of the assay: BSK_3C_ICAM1: BioMAP Diversity Plus: 3C Assay for Intercellular Adhesion Molecule 1 (ICAM1) Biomarker Activity (AID 2283003). As to conditions: primary human endothelial cells (HUVEC); actives raise or lower the signal. Put shortly: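 Chemicals are dosed onto primary human umbilical vein endothelium (3C system). After 24 h, ICAM-1 is measured by ELISA, and responses are fitted bidirectionally relative to DMSO.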

Assay [12] has as its target Retinoic acid receptor alpha (Homo sapiens) (UniProt P10276). Nature of the assay: ATG_RARa_TRANS: Attagene TRANS-FACTORIAL HepG2 Assay for human Retinoic Acid Receptor alpha (RARa) (AID 2283005; active means hit-call score of the fitted dose curve at least 0.9, where 1 is the maximum). Put shortly: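 HepG2 transiently transfected with multiplex GAL4-UAS reporter units including a human RARa–GAL4 chimera; 24 h compound exposure. Reporter mRNA quantified by RT-PCR, 6-FAM labeling and capillary electrophoresis; gain of signal versus DMSO.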

Assay [13] can be described thus: BSK_3C_Proliferation: Cell Proliferation Assessment in the BioMAP Diversity Plus: 3C Assay (AID 2283006).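 Further: potency may reflect either rise or fall in cell number versus DMSO.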 The conditions noted are these: primary human endothelial cells (HUVEC). Put shortly: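 Cells (human umbilical vein endothelial, sub-confluent) receive test chemical; after 48 h they are fixed in 10% trichloroacetic acid, stained with 0.1% SRB and read at 560 nm. Activity is referenced to DMSO, fitting increases and decreases.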

Assay [14] concerns the target Peroxisome proliferator-activated receptor gamma (Homo sapiens) (UniProt P37231). Kind of assay: ATG_PPARg_TRANS: Attagene TRANS-FACTORIAL HepG2 Assay for human Peroxisome Proliferator-activated Receptor-gamma (PPARg) (AID 2283007; active means hit-call score of the fitted dose curve at least 0.9, where 1 is the maximum). Put shortly: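 After 24 h of chemical exposure, transfected HepG2 cells carrying PPARγ-Gal4 chimera reporter constructs are lysed for RNA. Reporter transcripts are measured by RT-PCR and capillary electrophoresis with fluorescent labelling, and gain of signal is fitted versus DMSO.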

The target in assay [15] is Nuclear receptor subfamily 1 group I member 2 (Homo sapiens) (UniProt O75469). Kind of assay: ATG_PXR_TRANS: Attagene TRANS-FACTORIAL HepG2 Assay for human Pregnane X Receptor (PXR) (AID 2283008; active means hit-call score of the fitted dose curve at least 0.9, where 1 is the maximum). Summed up:
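Transactivation by exogenous PXR–GAL4 fusion measured as reporter transcript induction after 24 h compound treatment of transfected human HepG2 cells. Read-out via RT-PCR and capillary electrophoresis of labelled fragments, fitted upward relative to DMSO.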

For assay [16], the target named is human Retinoic Acid Receptor gamma (RARg), RARG (gene 5916) (UniProt P13631). Kind of assay: ATG_RARg_TRANS: Attagene TRANS-FACTORIAL HepG2 Assay for human Retinoic Acid Receptor gamma (RARg) (AID 2283009; active means hit-call score of the fitted dose curve at least 0.9, where 1 is the maximum). Summed up:
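TRANS format measured activity of exogenous NR-GAL4 fusion (RARg) in transfected HepG2 liver cells after 24 h dosing. Induced reporter RNA was detected by RT-PCR/capillary electrophoresis fluorescence, analysed in the positive direction against DMSO.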

The target in assay [17] is human RAR-related Orphan Receptor beta (RORb), RORB (gene 6096) (UniProt Q92753). Nature of the assay: ATG_RORb_TRANS: Attagene TRANS-FACTORIAL HepG2 Assay for human RAR-related Orphan Receptor beta (RORb) (AID 2283010; active means hit-call score of the fitted dose curve at least 0.9, where 1 is the maximum). Put shortly:
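Transfect HepG2 with multiple GAL4-UAS reporter transcription units; dose chemicals for 24 h; isolate RNA, reverse-transcribe and PCR-amplify reporter sequences; label, digest and resolve fragments by capillary electrophoresis; fit increases relative to DMSO.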

For assay [18], the target named is Cellular tumor antigen p53 (Homo sapiens) (UniProt P04637). Kind of assay: ATG_p53_CIS: Attagene CIS-FACTORIAL HepG2 Assay for human p53 Transcription Factor (AID 2282994). As to conditions: HepG2 p53 cis-element reporter, Attagene mRNA; actives raise or lower the signal. Summed up:
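Endogenous p53 activity read in transiently transfected HepG2 from a cis-element-driven reporter transcript after 24 h exposure. RNA reverse-transcribed, PCR-amplified, fluorescently labelled and sized by capillary electrophoresis; gain or loss fitted against DMSO baseline.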

Assay [19] has as its target human Retinoic Acid Receptor beta (RARb), RARB (gene 5915) (UniProt P10826). Kind of assay: ATG_RARb_TRANS: Attagene TRANS-FACTORIAL HepG2 Assay for human Retinoic Acid Receptor beta (AID 2283004; active means hit-call score of the fitted dose curve at least 0.9, where 1 is the maximum). Summed up:
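Fluorescent capillary-electrophoresis detection of GAL4-UAS reporter mRNA defines the endpoint, with induction over DMSO-treated wells scored as activity. Transiently transfected human hepatoma HepG2 cells expressing exogenous NR–Gal4 proteins are exposed to test chemicals for 24 h.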

Results filed as inconclusive are left out. The source made the active and inactive calls. How the source made its calls, unless noted: active means hit-call score of the fitted dose curve at least 0.9, where 1 is the maximum; inactive means score below 0.9.

Myc proto-oncogene protein (Homo sapiens), sequence (P01106 whole entry, looked up): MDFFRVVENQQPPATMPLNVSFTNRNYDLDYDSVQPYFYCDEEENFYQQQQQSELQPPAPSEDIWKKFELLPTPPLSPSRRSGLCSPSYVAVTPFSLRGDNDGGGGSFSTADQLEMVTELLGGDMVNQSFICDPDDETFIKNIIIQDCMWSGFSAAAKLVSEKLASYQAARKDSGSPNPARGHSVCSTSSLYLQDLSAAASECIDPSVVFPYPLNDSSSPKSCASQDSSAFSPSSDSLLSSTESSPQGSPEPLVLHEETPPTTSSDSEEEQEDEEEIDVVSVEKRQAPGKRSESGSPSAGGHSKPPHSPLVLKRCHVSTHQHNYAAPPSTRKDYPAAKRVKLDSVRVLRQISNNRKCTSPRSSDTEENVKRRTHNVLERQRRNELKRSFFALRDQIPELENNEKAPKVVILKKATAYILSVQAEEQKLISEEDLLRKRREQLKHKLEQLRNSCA
Cellular tumor antigen p53 (Homo sapiens), sequence (P04637 whole entry, looked up): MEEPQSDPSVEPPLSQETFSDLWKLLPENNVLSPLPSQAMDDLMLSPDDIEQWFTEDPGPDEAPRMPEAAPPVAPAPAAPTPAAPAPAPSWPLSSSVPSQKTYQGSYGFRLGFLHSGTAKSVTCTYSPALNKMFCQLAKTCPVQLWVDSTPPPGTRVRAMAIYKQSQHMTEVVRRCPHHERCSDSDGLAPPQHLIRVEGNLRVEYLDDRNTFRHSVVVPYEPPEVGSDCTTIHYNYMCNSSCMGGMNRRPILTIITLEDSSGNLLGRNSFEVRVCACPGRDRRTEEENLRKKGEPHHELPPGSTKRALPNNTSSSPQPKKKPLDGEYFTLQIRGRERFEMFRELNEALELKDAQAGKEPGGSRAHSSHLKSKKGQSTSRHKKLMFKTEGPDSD
human RAR-related Orphan Receptor beta (RORb), RORB (gene 6096), sequence (Q92753 whole entry, looked up, the tested form may be a part): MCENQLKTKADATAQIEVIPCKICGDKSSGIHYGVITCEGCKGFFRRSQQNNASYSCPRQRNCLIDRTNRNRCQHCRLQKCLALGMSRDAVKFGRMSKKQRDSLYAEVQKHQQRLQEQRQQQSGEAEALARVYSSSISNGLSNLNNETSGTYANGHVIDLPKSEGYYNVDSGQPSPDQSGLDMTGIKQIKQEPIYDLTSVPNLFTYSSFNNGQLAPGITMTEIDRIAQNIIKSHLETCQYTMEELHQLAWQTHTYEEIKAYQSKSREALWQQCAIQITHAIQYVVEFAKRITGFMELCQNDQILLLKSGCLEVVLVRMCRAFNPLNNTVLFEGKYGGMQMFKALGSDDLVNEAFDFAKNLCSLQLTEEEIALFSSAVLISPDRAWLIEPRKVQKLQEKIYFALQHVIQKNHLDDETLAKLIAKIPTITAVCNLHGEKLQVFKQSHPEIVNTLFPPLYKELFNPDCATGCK
Nuclear receptor subfamily 1 group I member 2 (Homo sapiens), sequence (O75469 whole entry, looked up, the tested form may be a part): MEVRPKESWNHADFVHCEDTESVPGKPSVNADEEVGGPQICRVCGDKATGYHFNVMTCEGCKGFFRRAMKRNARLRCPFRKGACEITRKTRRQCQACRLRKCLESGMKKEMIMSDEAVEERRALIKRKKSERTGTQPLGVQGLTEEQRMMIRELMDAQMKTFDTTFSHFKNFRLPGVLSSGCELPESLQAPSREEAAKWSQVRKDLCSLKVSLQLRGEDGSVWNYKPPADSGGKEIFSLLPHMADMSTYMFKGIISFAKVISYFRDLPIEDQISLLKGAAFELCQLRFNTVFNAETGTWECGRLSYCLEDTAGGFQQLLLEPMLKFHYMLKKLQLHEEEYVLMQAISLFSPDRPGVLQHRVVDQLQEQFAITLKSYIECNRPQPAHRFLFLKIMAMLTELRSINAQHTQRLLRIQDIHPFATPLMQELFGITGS
Peroxisome proliferator-activated receptor gamma (Homo sapiens), sequence (P37231 whole entry, looked up, the tested form may be a part): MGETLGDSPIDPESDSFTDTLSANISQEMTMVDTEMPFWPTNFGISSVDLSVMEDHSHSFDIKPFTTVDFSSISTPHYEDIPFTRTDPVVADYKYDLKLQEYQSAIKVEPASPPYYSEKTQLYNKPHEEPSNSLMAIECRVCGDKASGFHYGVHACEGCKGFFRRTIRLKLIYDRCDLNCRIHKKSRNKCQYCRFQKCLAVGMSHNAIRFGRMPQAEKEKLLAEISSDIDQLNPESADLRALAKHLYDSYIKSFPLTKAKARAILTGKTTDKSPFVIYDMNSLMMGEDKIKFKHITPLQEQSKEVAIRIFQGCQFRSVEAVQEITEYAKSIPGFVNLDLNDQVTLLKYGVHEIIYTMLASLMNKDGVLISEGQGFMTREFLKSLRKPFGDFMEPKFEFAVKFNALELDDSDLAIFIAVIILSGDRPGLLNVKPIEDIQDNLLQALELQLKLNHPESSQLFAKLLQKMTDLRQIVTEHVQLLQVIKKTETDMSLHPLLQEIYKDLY
human Peroxisome Proliferator-activated Receptor delta (PPARd), PPARD (gene 5467), sequence (Q03181 whole entry, looked up, the tested form may be a part): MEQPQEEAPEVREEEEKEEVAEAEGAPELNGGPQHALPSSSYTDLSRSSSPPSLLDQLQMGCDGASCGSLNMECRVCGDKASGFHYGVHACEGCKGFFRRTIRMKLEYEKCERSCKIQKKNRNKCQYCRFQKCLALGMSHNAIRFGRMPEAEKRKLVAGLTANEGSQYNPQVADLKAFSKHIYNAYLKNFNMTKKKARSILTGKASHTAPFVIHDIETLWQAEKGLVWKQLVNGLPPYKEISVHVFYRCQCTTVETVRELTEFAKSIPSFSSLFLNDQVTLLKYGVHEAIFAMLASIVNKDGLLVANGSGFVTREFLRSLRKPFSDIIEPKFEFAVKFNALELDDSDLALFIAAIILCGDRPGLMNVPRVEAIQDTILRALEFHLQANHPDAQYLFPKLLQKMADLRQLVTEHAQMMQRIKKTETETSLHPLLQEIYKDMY
human Retinoic Acid Receptor beta (RARb), RARB (gene 5915), sequence (P10826 whole entry, looked up, the tested form may be a part): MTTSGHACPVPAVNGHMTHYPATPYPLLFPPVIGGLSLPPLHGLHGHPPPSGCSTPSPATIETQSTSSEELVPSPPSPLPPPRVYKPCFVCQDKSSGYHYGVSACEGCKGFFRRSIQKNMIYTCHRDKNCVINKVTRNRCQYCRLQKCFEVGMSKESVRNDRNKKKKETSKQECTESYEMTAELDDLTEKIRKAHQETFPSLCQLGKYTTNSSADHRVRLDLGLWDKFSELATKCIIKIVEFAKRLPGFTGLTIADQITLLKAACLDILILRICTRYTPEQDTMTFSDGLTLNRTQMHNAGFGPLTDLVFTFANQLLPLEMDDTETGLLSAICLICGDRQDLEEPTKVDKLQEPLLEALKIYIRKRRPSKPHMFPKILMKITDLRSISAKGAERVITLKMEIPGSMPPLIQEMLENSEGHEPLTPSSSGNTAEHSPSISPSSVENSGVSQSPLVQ
Retinoic acid receptor alpha (Homo sapiens), sequence (P10276 whole entry, looked up, the tested form may be a part): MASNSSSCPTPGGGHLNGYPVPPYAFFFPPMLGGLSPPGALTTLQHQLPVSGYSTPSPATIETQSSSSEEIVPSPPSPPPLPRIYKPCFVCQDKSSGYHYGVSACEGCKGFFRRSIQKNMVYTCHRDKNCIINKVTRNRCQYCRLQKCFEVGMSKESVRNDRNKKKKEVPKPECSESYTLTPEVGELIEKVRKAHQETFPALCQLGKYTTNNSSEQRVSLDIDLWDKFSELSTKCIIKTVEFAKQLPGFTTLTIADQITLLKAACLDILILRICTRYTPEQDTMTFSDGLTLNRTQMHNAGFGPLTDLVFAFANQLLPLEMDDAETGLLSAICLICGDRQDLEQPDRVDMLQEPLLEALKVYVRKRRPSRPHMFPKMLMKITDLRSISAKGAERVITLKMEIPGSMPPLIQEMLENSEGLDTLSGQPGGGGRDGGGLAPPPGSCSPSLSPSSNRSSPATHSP
human Retinoic Acid Receptor gamma (RARg), RARG (gene 5916), sequence (P13631 whole entry, looked up, the tested form may be a part): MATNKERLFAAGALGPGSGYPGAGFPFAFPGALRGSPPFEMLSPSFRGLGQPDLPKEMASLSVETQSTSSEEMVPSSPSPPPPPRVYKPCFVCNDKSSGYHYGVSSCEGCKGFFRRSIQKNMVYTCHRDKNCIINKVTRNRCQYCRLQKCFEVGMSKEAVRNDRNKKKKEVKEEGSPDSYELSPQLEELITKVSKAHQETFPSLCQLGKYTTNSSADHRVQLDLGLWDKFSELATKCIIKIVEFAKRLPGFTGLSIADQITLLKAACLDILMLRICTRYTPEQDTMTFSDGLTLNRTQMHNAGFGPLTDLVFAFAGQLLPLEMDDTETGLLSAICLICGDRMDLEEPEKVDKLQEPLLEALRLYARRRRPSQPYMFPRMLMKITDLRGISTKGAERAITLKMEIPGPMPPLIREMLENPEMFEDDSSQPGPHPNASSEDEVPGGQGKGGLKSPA

One may read the AC50 as the concentration at which the activity in the assay is half-maximal. In the case of `Oc1c(Br)cc(Br)cc1Br`, the outcome in assay [1], in assay [2], in assay [5], in assay [8], in assay [10] and in assay [11] was inactive. The call in assay [12], in assay [16] and in [17] was inactive. Also, the AC50 in [3] was 26.9 µM (active); in assay [4] it was 57.1 µM (active); in assay [6] it was 30.1 µM (active); in [7] it was 31.4 µM (active); in assay [9] it was 13.3 µM (active); in [13], 27.4 µM (active). Also, the figures for the half-maximal activity concentration (AC50) in assay [14] and in assay [15] were 11.9 µM (active) and 7.95 µM (active), respectively.
`CCOC(=O)OC1=C(c2cc(C)ccc2C)C(=O)NC12CCC(OC)CC2` (configuration not stated): the call in assay [1], in assay [4], in [18], in assay [9], in assay [10] and in assay [14] was inactive. Besides, the result in assay [15] and in [17] was inactive. In addition, the AC50 in assay [3] is 69.8 µM (active).
In the case of `O=NN1CCCCCCC1`, the compound was classed as inactive in assay [1], in assay [2], in assay [4], in assay [18], in assay [14] and in assay [15]. Moreover, the AC50 in assay [3] was 114 µM (active).
Consider `Nc1ccc(Br)cc1`, for which the call in assay [1], in assay [2], in assay [3], in assay [4], in assay [18] and in [9] was inactive. For the same compound, the compound was called inactive in assay [10], in assay [14], in assay [15] and in assay [17].
Take `COCCl`: the outcome in assay [1], in assay [2], in assay [3], in assay [4], in [18] and in assay [9] was inactive. Besides, the outcome in assay [10], in assay [19], in assay [14] and in [15] was inactive.
With `BrCc1ccc(Br)cc1`, the compound was called inactive in assay [1], in assay [2], in assay [3], in assay [4], in assay [18] and in [10]. The call in [14] and in assay [15] was inactive.
For `c1ccc2c(c1)Oc1ccccc1O2`, the compound was called inactive in [1], in assay [2], in assay [4], in assay [18], in assay [9] and in assay [17].

These data come from PubChem BioAssay (EPA / NIEHS).
